SARS PLpro yeast: inhibitors of SARS-CoV papain-like protease in yeast; 330,000 tested, 0.19% active; S. cerevisiae expressing SARS-CoV PLpro, growth rescue; Potency, µM (top dose mostly 32.9 µM), without a hit: at the highest dose activity, positive = growth rescue, usual class: activators; calls by dose curve; also: 0% is about no effect; nearly all actives have a fitted effect of over 55% in size
Pf growth 48h: inhibits P. falciparum growth in the first generation, 48 h. P. falciparum luciferase growth in erythrocytes, 48 h. 310,000 tested, 5.9% active. Potency, µM (top dose mostly 28.7 µM), without a hit: at the top dose activity change, negative = inhibition, hits mostly inhibitors. AID 504832; also: % is scaled to controls: 0 for no effect and ±100 for the full control effect
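Luciferase-expressing parasites in RBCs, 2% Hct / 0.1% parasitemia final; RPMI 1640 + 0.5% Albumax; 37 C, 5% CO2, one generation; luminescence read-out, lower signal = inhibition.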
Sm TGR inh: inhibitors of Schistosoma mansoni thioredoxin glutathione reductase. purified TGR, DTNB reduction, TNB absorbance 405 nm. Potency, µM (top dose mostly 114 µM), for inactives: at the highest dose activity change, negative = inhibition, hits mostly inhibitors. 360,000 tested, 3% active. AID 485364; also: % is scaled to controls: 0 for no effect and ±100 for the full control effect; nearly all actives have a fitted effect of over 60% in size
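First, TGR (20 nM dispensed) and NADPH were mixed with compound. Second, a 15 min room-temperature incubation followed. Third, further NADPH and then DTNB were added to start the reaction. Finally, TNB absorbance was monitored kinetically.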
Pf growth 96h: P. falciparum growth inhibition at 96 hours; P. falciparum luciferase reporter growth, 96 h; Potency, µM (top dose mostly 28.7 µM), without a hit: top-dose activity change, negative = inhibition, actives largely listed as inhibitors; 320,000 tested, 6.9% active; also: % is scaled to controls: 0 for no effect and ±100 for the full control effect
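Compounds incubated with erythrocytes infected by luciferase-expressing P. falciparum (2% hematocrit, 0.05% parasitemia final) for 96 hours, 37 C in 5% CO2. Growth inhibition scored as decreased luciferase luminescence.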
* = called active by the depositor; ? = inconclusive; / = no result shown; ! = not active in a repeat. Sampled rows, rich in hits. Any-hit rate of the full collection: about 12%. Unless noted, calls follow the shape of the dose curve; as a rule, active = well fitted curve in the direction sought with a large enough effect; inconclusive = small, poorly fitted or top-dose-only effect, or another doubt; inactive = no such curve, though single readings can be large; an effect the other way counts as inactive or inconclusive. Potency is read from the fitted curve at half-maximal effect.

SMILES	SARS PLpro yeast	Pf growth 48h	Sm TGR inh	Pf growth 96h
O=C(CSc1nnc(CNC(=O)c2ccco2)o1)Nc1cccc(Cl)c1	8%	15%	3%	5.9µM*
CC(C)Cn1c(-c2ccc(F)cc2)n[nH]c1=S	-7%	22%	-21%	25%
CCOc1ccc(C(=O)Nc2nc(-c3ccc(Br)cc3)ns2)cc1	/	/	-1%	/
CNc1ccc(Br)cc(C(=O)/C=C/c2cc(OC)ccc2OC)c1=O	?	?	3.2µM*	-104%
CCCOc1ccccc1OCC(=O)Nc1ccc(S(=O)(=O)N2CCCCC2)cc1	1%	?	2%	10µM*
COc1ccc(/C=C/c2cccc[n+]2C)c(O)c1	13%	?	0%	187%
NS(=O)(=O)c1ccc(NC(=O)c2ccc(OCC3CCCO3)cc2)cc1 (stereo unspecified)	4%	/	/	/
O=C(NCCN1CCCCC1)/C(=C/c1ccco1)NC(=O)c1ccccc1	2%	2%	-11%	6.6µM*
CCC(C)(C)NC(=O)C(c1ccc(OC)cc1)N(C(=O)CCC(=O)Nc1cc(C)on1)c1ccc(F)cc1 (stereo unspecified)	-4%	?	-4%	-18%
O=S(=O)(NC1=NCCCCC1)c1cc(F)ccc1F	-1%	/	/	/
CC(=O)n1c2ccccc2c2nc3ccccc3nc21	1%	44%	0%	2.6µM*
Cn1c(SCc2cccc([N+](=O)[O-])c2)nc2ccccc2c1=O	-22%	5.2µM*	-5%	10µM*
C=CC[C@@H]1Cc2c(Br)ccc(Br)c2[C@@H](CC=C)N1	-8%	?	-1%	-11%
O=C(CCl)c1ccc(Cc2ncc(C(F)(F)F)cc2Cl)s1	7%	-11%	8.9µM*	-12%
Clc1cc(Cl)c(OCCCCn2cncn2)c(Cl)c1	-10%	-11%	-11%	0.29µM*
COc1ccccc1CNC(=O)CSc1nc(-c2ccccc2)cn1N	1%	0%	-13%	/
CCOC(=O)c1c(C)[nH]c(C)c1C(=O)COC(=O)c1ccc(S(=O)(=O)N(CC)CC)cc1	1%	?	5%	?
N/C(CS(=O)(=O)c1ccccn1)=N\OC(=O)c1ccc(Cl)cc1	1%	22%	0%	27%
CCn1ccnc1CNC(=O)c1ccc(OC2CCN(C(=O)COC)CC2)cc1	15%	14%	-8%	5.2µM*
CC(C)c1nnc(NC(=O)CS(=O)(=O)c2ccccc2)s1	0%	12%	-9%	-2%
N#CC1(NC(=O)Cn2ncc(Cl)c(Cl)c2=O)CCCCC1	-1%	3%	18µM*	4%
Cc1ccc(Cl)cc1NC(=O)CCc1c(C)nc2c3cccnc3nn2c1C	/	/	1%	/
COc1ccc(S(=O)(=O)N(CC(=O)NC2CCCC2)c2ccccc2OC)cc1	?	?	2%	12µM*
CC1CCN(S(=O)(=O)c2ccc3c(c2)N(CC(=O)O)C(=O)CO3)CC1	/	/	7%	/
COc1cccc(CN2CCN(Cc3nc(-c4cccc(F)c4F)oc3C)CC2=O)c1	0%	13µM*	?	?
SMILES	SARS PLpro yeast	Pf growth 48h	Sm TGR inh	Pf growth 96h
COC(=O)CCC(=O)OC1(C)C(=O)C=C2C=C(C3CC3)N(CCc3c[nH]c4ccccc34)C=C2C1=O (stereo unspecified)	0%	12µM*	-25%	?
COc1cccc(C2N(c3ccc(Cl)cc3)C(=O)C3CCCN32)c1 (stereo unspecified)	-10%	-3%	-3%	5.2µM*
CCOC(=O)c1c(C)[nH]c(C(=O)OCC(=O)Nc2sccc2C(N)=O)c1C	0%	4.7µM*	-5%	?
COC(=O)CC1C(=O)NCCN1C(=S)Nc1cccc(C)c1 (stereo unspecified)	6%	0%	-8%	13%
CCOc1ccc2[nH]c3c(NCCN(CC)CC)ncnc3c2c1	-5%	2.3µM*	0%	2.1µM*
COc1ccc(OC)c(NC(=O)c2c(NCc3sccc3C)sc3c2CCCCC3)c1	/	/	20µM*	/
CC(=O)c1ccc(NC(=S)NC(=O)Cc2ccc(Cl)cc2)cc1	1%	7%	0%	5%
CC(NC(=O)Cn1c(=O)oc2cc(S(=O)(=O)NCc3ccccc3)ccc21)c1ccccc1 (stereo unspecified)	/	/	0%	/
